Reference: PubChem BioAssay
Results filed as inconclusive are left out. Activity calls are given as the source filed them.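 Rule for the calls, unless noted: active = viability at or under a set limit in both replicates, limit being median viability minus 3 SD (cut at about 48% in these data, passing the limit was not always enough); inconclusive = at or under the limit in just one replicate; inactive = at or above the limit in both replicates.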

Experiments:
[1] = Her2 expression decrease, cell viability multiplex – SKBR3 breast tumor cells, AlphaScreen, ATP viability, primary screen (AID 461;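 active = Her2 level under about 52% in both replicate screens, with viability over 70% of control, limit read from the data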;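 for Her2 level: lower value means less Her2 protein in the cells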;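 for viability: percent of carrier control wells set as 100% viability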); conditions: SKBR3 Her2 protein level, 18-24 h, measured here: SKBR3 viability, ATP luminescence, at 10 µM
[2] = biological target: Receptor tyrosine-protein kinase erbB-2 (Homo sapiens) (UniProt P04626); assay: as above; conditions: 18-24 h, at 10 µM, stronger effect = lower value
Receptor tyrosine-protein kinase erbB-2 (Homo sapiens), sequence (P04626 whole entry, looked up): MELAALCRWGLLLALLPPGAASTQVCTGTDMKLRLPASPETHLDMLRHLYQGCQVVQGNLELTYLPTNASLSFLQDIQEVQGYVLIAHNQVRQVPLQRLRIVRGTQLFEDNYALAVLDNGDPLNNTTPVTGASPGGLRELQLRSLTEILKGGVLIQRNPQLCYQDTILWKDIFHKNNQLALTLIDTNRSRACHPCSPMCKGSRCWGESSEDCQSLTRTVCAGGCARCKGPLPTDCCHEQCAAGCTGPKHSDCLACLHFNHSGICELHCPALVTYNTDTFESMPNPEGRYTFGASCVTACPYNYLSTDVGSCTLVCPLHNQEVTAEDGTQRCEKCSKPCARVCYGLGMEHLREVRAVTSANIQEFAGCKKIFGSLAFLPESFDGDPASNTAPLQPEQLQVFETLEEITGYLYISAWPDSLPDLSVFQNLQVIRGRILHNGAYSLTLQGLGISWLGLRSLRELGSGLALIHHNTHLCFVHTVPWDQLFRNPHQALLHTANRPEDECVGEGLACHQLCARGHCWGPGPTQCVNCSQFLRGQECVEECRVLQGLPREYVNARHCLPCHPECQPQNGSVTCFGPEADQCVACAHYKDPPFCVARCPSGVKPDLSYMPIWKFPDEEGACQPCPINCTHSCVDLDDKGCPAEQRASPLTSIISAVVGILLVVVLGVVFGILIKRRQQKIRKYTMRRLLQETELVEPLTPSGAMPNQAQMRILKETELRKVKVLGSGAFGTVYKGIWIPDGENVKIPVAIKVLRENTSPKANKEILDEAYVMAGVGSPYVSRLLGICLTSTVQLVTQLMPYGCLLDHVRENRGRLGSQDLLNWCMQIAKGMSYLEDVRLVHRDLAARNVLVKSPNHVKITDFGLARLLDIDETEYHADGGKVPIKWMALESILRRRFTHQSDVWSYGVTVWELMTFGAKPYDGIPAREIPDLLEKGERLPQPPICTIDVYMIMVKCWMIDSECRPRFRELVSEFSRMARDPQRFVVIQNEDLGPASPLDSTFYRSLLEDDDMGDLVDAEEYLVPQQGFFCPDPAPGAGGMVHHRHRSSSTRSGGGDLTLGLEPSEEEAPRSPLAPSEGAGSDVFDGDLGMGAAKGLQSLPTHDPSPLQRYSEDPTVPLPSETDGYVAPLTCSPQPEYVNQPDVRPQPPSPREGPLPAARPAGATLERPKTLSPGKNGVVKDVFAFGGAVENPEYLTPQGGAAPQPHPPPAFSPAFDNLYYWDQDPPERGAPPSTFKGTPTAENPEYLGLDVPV

[3] = reduced viability of SK-BR-3 breast cancer cells – cell-based, 24 h, human, pilot screen (AID 572;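 active = viability at or below 10% of carrier control in both of two separate runs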;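 note: compound exposure lasted between 18 and 24 h rather than exactly 24 h; 100% = carrier-treated control wells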); conditions: SK-BR-3 viability, CellTiter-Glo luminescence, at 10 µM, stronger effect = lower value
[4] = HUVEC growth inhibition – cell-based, human, primary screen (AID 575;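 active = viability at or below 30% in both replicate assays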;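 note: 100% = median of untreated cell wells with 0.1% DMSO on each plate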); conditions: HUVEC proliferation, CellTiter-Glo luminescence, 72 h; at 10 µM; stronger effect = lower value
[5] = H69AR cell proliferation blockers – human, duplicate replicates, primary screen (AID 580); conditions: H69AR lung tumor cells viability, ATP luminescence, 72 h; at 10 µM; stronger effect = lower value;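 note: 100% = mean luminescence of untreated wells and 0% = no signal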
[6] = MRP1 drug-resistance reversers in H69AR cells – cell-based, doxorubicin co-treatment, pilot screen (AID 601;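 active = viability loss from added drug above about 55%, and viability with drug at most 40%, in both replicates, limit read from the data, passing the limit was not always enough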); conditions: CellTiter-Glo, 72 h, at 10 µM; for differential viability (reversal): stronger effect = higher value
[7] = yeast transport mutant growth inhibition pilot in 384-well plates, post-Golgi transport modulator project (AID 636; in the data active = inhibition above about 31%); conditions: absorbance 615 nm, about 18 h, stronger effect = higher value
[8] = growth suppression of yeast trafficking mutant, preliminary HTS, modulators of trafficking downstream of Golgi apparatus project, 1536-format plate, OD 615 nm (AID 637; in the data active = inhibition above about 30%); conditions: yeast transport mutant growth, absorbance 615 nm, 18 h; stronger effect = higher value
[9] = S. cerevisiae growth inhibition in permissive medium (OD615), pilot counter-assay for S. cerevisiae lifespan shortening project, permissive growth control (AID 705;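 active = growth inhibition above 25% in both replicates, a cutoff set 3 SD above the mean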); conditions: OD615, 24 h, at 10 µM, stronger effect = higher value
[10] = S. cerevisiae growth inhibition in restrictive medium, OD615, pilot screen, restrictive growth control, yeast lifespan reduction project (AID 706;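 active = growth inhibition above a set limit, 3 SD over mean compound inhibition, in both replicates, cut at about 43% in these data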;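 note: modified DeaD lifespan yeast strain shifted to restrictive glucose medium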); conditions: OD615, 48 h, at 10 µM, stronger effect = higher value
[11] = doxorubicin toxicity protection in MRP-1 cells – H69AR cells, CellTiter-Glo, duplicate, MRP-1 activator project, pilot screen (AID 807;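 active = viability increase at or above a cutoff of the median across tested compounds plus 3 SD, cut at about 8.5% in these data, passing the limit was not always enough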;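 note: compound pretreatment 18-22 h then 72 h combined with doxorubicin; 0% = doxorubicin alone and 100% = vehicle without doxorubicin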); conditions: H69AR viability with doxorubicin, CellTiter-Glo luminescence; at 10 µM; stronger effect = higher value
[12] = viability of HCT116 without oncogenic beta-catenin – human colon tumor cells, pilot screen (AID 823;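 active = cell viability at or below a set limit in both duplicate runs, the limit being the all-compound median minus 4 SD, cut at about 23% in these data, passing the limit was not always enough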;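 note: 0% = wells killed by 20 µM Hyamine and 100% = untreated DMSO cell wells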); conditions: HCT116 beta-catenin knockout viability, CellTiter-Glo, 60 h; at 10 µM; stronger effect = lower value
[13] = viability of PTEN-null HCT116 cells – cell-based, HCT116 clonal line, CellTiter-Glo, pilot screen (AID 824;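 active = viability at or below 27.92% in each of two runs, the all-compound median minus 4 SD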;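 note: 0% = 20 µM Hyamine control and 100% = vehicle cell control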); conditions: HCT116 PTEN-deleted viability, 60 h, at 10 µM, stronger effect = lower value
[14] = RAM pathway blockade in budding yeast – dse1pr::URA3 reporter, 5-FOA selection, pilot screen (AID 869;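 active = inhibition over a set limit, the all-compound mean plus 3 SD, in both replicate runs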;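 note: 0% = DMSO wells with no growth and 100% = 10 µM 1-NA-PP1 with full growth; RAM network block rescues cells from 5-FOA so hits raise OD615 growth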); conditions: S. cerevisiae dse1pr::URA3 5-FOA growth, OD615, 2 d; at 10 µM; stronger effect = higher value; strain carries analog-sensitive mutant Cbk1 kinase
[15] = RAM signaling pathway blockade in yeast – S. cerevisiae, Pdr1DBD-CYC8 efflux-inhibited sensitized strain, primary screen (AID 1298;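 active = RAM network inhibition above 8.4% in each of two replicates, 3 SD over the compound average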;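 note: 0% = DMSO untreated cells without growth and 100% = 10 µM 1-NA-PP1 full growth; higher means more yeast growth rescued from 5-FOA killing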); conditions: S. cerevisiae cbk1-as DSE1-URA3 strain, 5-FOA growth OD615, 2 d; at 50 µM; stronger effect = higher value
[16] = H69AR cells + 2 uM doxorubicin, measured here: viability with 2 uM doxorubicin, stronger effect = lower value
[17] = H69AR cells, compound alone cytotoxicity

| Structure (SMILES) | viability [1] | Her2 level [2] | viability [3] | viability [4] | viability [5] | differential viability (reversal) ([6]; H69AR cells + 2 uM doxorubicin) | viability [6, 16] | viability [6, 17] | inhibition [7] | inhibition [8] | growth inhibition [9] | growth inhibition [10] | viability increase [11] | viability [12] | viability [13] | inhibition [14] | RAM network inhibition [15] |
| --- | --- | --- | --- | --- | --- | --- | --- | --- | --- | --- | --- | --- | --- | --- | --- | --- | --- |
| O=C(Cc1cccs1)Nc1ccccc1NC(=O)Cc1cccs1 | 81% | 87.5% (inactive) | 81% (inactive) | 107% (inactive) | 94.7% (inactive) | 3.74% (inactive) | 91% | 94.7% | -1.15% (inactive) | -7.83% (inactive) | -1.23% (inactive) | -8.9% (inactive) | -4% (inactive) | 92% (inactive) | 91.9% (inactive) | 0.905% (inactive) | -0.25% (inactive) |
| CCn1cc(C(=O)NCC2CCCO2)c(=O)c2cc(S(=O)(=O)N(C)C)ccc21 (stereo not given) | 85.5% | 113% (inactive) | 85.5% (inactive) | 105% (inactive) | 88.6% (inactive) | 5.47% (inactive) | 83.1% | 88.6% | -0.13% (inactive) | -3.83% (inactive) | -1.35% (inactive) | 1.3% (inactive) | -0.77% (inactive) | 101% (inactive) | 94.9% (inactive) | 2.33% (inactive) | 1.14% (inactive) |
| CC1CCCCC1NC(=O)Cn1ncc2ccccc21 (stereo not given) | 104% | 104% (inactive) | 104% (inactive) | 82.1% (inactive) | 90.4% (inactive) | 4.98% (inactive) | 85.4% | 90.4% | -2.93% (inactive) | 0.33% (inactive) | -12.1% (inactive) | -9.67% (inactive) | -1.21% (inactive) | 98.6% (inactive) | 95.7% (inactive) | 1.98% (inactive) | 0.04% (inactive) |
| C=CCn1c(=O)n(CCOC)c(=O)c2sc3ccccc3c21 | 85% | 105% (inactive) | 85% (inactive) | 87.4% (inactive) | 86.8% (inactive) | -13.7% (inactive) | 100% | 86.8% | -0.53% (inactive) | 4.33% (inactive) | -13.3% (inactive) | -5.77% (inactive) | -4.03% (inactive) | 89.9% (inactive) | 86.7% (inactive) | 0.25% (inactive) | 1.71% (inactive) |
| CCOC(=O)c1ccc(N2Cc3cc(C)c(C)cc3C2)cc1O | 95.5% | 95.5% (inactive) | 95.5% (inactive) | 108% (inactive) | 97.3% (inactive) | 4.4% (inactive) | 92.9% | 97.3% | 4.27% (inactive) | 10.3% (inactive) | -10.9% (inactive) | -7.42% (inactive) | 2.66% (inactive) | 107% (inactive) | 93.8% (inactive) | 0.285% (inactive) | 1.88% (inactive) |
| CCc1nc2sc(C)c(C)c2c(=O)n1CCO | 106% | 85% (inactive) | 106% (inactive) | 104% (inactive) | 94.7% (inactive) | 4.12% (inactive) | 90.6% | 94.7% | -6.23% (inactive) | -3.67% (inactive) | -1.03% (inactive) | 0.805% (inactive) | -1.82% (inactive) | 104% (inactive) | 102% (inactive) | 0.35% (inactive) | 2.87% (inactive) |
| O=C(c1ccco1)N1CCN(C(=O)C2CC(c3ccc(F)cc3)=NO2)CC1 (stereo not given) | 88% | 112% (inactive) | 88% (inactive) | 94.1% (inactive) | 88.5% (inactive) | 0.74% (inactive) | 87.8% | 88.5% | -1.15% (inactive) | -4.17% (inactive) | -1.38% (inactive) | 22% (inactive) | -1.41% (inactive) | 106% (inactive) | 105% (inactive) | 0.47% (inactive) | 5.01% (inactive) |
| CCOC(=O)N1CCN(C(=O)COc2ccc(S(=O)(=O)NC(C)C)cc2)CC1 | 96% | 105% (inactive) | 96% (inactive) | 106% (inactive) | 90.3% (inactive) | 0.365% (inactive) | 90% | 90.3% | -5.07% (inactive) | 2.33% (inactive) | -17.6% (inactive) | -20.2% (inactive) | -0.64% (inactive) | 96.2% (inactive) | 93% (inactive) | 1.71% (inactive) | 7.54% (inactive) |
| O=C(Nc1ccc(N2CCCC2)cc1)c1ccc(Br)o1 | 93.5% | 93.5% (inactive) | 93.5% (inactive) | 94.3% (inactive) | 101% (inactive) | 15.6% (inactive) | 85.2% | 101% | 0.27% (inactive) | 1.97% (inactive) | 3.95% (inactive) | 14.9% (inactive) | -0.48% (inactive) | 94% (inactive) | 92.3% (inactive) | 3.5% (inactive) | 6.03% (inactive) |
| CC(=O)Nc1ccc(N=Cc2ccc[nH]2)cc1 | 97.5% | 87.5% (inactive) | 97.5% (inactive) | 95.3% (inactive) | 88.5% (inactive) | -1.47% (inactive) | 90% | 88.5% | 1.28% (inactive) | -5.5% (inactive) | -11.4% (inactive) | -5.65% (inactive) | -1.9% (inactive) | 90.7% (inactive) | 92.8% (inactive) | 0.435% (inactive) | 3.68% (inactive) |
